Drawing on PMC12864922, “TDP-43 directly inhibits mRNA accumulation in neurites through modulation of mRNA stability”, this text covers binding signal for 7 molecules.

The full ranking holds about 9,900 sequences; the median of “r (bound/input frequency ratio)” is about 0.7, and the highest 2% start at about 6.5. The full list was thinned out, with the highest values kept by preference.

B1: ENSMUSG00000031028.287|Tub (ssRNA)
RNA: GGGAGUUCUACAGUCCGACGAUCGCUUCGAUAUCCGCAUGCUAGGCUGGAUUGAUGUAAAUGGAAGUAGUACUUUAAGAAAGCUCUAGAUUUCCCAGGUUGGACACUCGACGAAAGGCACACCUGCUGCAGCAGGUUCUGACACACCUGAGCCAUACAUUGCCAUCAGAGAACCCUCAGCGAGGUAGCCUUUGUUUACAGUCUAGUUUCUAGAGGGCAGUAGGACUUCCAUGCUGGGGCUGGCCUAUCUCCUGAUGAAAGAUUACAGUGCCAUCUCCUUCCCAUAGUUCUGUGUCUGCCCUCCCUCUUGCGGUCGCACUAGUGUGGAAUUCUCGGGUGUCAAGG
B2: ENSMUSG00000029636.242|Wasf3 (ssRNA)
RNA: GGGAGUUCUACAGUCCGACGAUCGCUUCGAUAUCCGCAUGCUACAUUGUGUCAGUUGACAGGGAAUGCCUGUGGGAUAAUUAAAAAUGGUUUUUGCUCAUGAGUUUGGGAUGUCACCCAGCCGCCCACAUCGCCUGCUAUGUGUGUGGACGCCUGUCCGCUUGGCCAGCUAUCCUGUAACACCUGCCAGUAGUAGGUUUUCCUCAUGUCACUAUGACAGUGAAAGCCCAUGUGCAAGCCCCUCCCUACGCCCUGCUUUGGCGUGUGUCUGAGUGCUCUGUGCUGCGCCAUGGCCAUCCUGGAGCUCUUGCGGUCGCACUAGUGUGGAAUUCUCGGGUGUCAAGG
B3: ENSMUSG00000028439.73|Fam219a|190:194 (ssRNA)
RNA: GGGAGUUCUACAGUCCGACGAUCGCUUCGAUAUCCGCAUGCUAGUAAGCGUUGGGUGAAGGGAUCACAGGGCCGGAAGGUUGGCCCCAGCCAGUGAAGCCAUGAAUCCCCCCCAAGCCCGGCUUGGAAAGGAAGGAAAGGGGUUUUGAGAAGAAAAGGAUCCAAGCAAUGGGGGCAGUUCUCACACCUCAGAGCCCCUCUCCCCAAACCCUGUGCCAGCCCAUAUACCUAUUACACAUUUCCCCUCAUCUCCAGAUGGGAAGCCUGGCAGCGCUGUCCAAAGGGAUACUGUCUCUCCAUUAGACUCUUGCGGUCGCACUAGUGUGGAAUUCUCGGGUGUCAAGG
B4: ENSMUSG00000028439.184|Fam219a|6:22;24:41;51:58 (ssRNA)
RNA: GGGAGUUCUACAGUCCGACGAUCGCUUCGAUAUCCGCAUGCUAUGUGCCACACACAUACACACACCCACACACACACACACACAUGUACCCGACACACACAUGAGCCUAUCUGUCCAGGGAACCAGAUUGGUGUCCGAGAUGAGGAAAUGGCUGUGGCCUGGGAAAUCAGUGAGAGGCCGCUUGGGAAUGAGAAUGCAGUGGACUGAAAGCACAGCCUGGCCAUCUGGAACCUGGGUUCUGGUCCCAGCCUCGGCAUUCUCCCUGAGCUCCUAAGCAAUUCCCAGGCUUCUCUAGGGCUUCAGCUCUUGCGGUCGCACUAGUGUGGAAUUCUCGGGUGUCAAGG
B5: ENSMUSG00000061578.502|Ksr2|17:22;189:195 (ssRNA)
RNA: GGGAGUUCUACAGUCCGACGAUCGCUUCGAUAUCCGCAUGCUAAGUGCUGGGAUUAAAGCACACAACCACCAUUGCAAUCUUGAACUCUUGACCAAUAGAAAUCCUAGACUAGUGUUGCUAGGCAACUGACUGUAUUCAGGACACCCAGGGUGGGAGGUGGAUGGAGCUCUUGCCUAACACACACCAAGCCCCAAGUUCCAUCCCCAGUCCCACACAAACCAGAUAUGAUGCACACACCCUAUGUCCCCCACACACGAGAGAGCUGGAGGCAGGAGGAUCAGAAGUUCAGGGCCAUCCUUAAUCUCUUGCGGUCGCACUAGUGUGGAAUUCUCGGGUGUCAAGG
B6: ENSMUSG00000028439.184|Fam219a (ssRNA)
RNA: GGGAGUUCUACAGUCCGACGAUCGCUUCGAUAUCCGCAUGCUAUGUGCGUGUGUGUAUGUGUGUGCGUGUGUGUGUGUGUGUGUUGUACCCGAGUGUGUGUUGAGCCUAUCUGUCCAGGGAACCAGAUUGGUGUCCGAGAUGAGGAAAUGGCUGUGGCCUGGGAAAUCAGUGAGAGGCCGCUUGGGAAUGAGAAUGCAGUGGACUGAAAGCACAGCCUGGCCAUCUGGAACCUGGGUUCUGGUCCCAGCCUCGGCAUUCUCCCUGAGCUCCUAAGCAAUUCCCAGGCUUCUCUAGGGCUUCAGCUCUUGCGGUCGCACUAGUGUGGAAUUCUCGGGUGUCAAGG
B7: ENSMUSG00000061578.501|Ksr2|23:28;195:201 (ssRNA)
RNA: GGGAGUUCUACAGUCCGACGAUCGCUUCGAUAUCCGCAUGCUACUCCCAAGUGCUGGGAUUAAAGCACACAACCACCAUUGCAAUCUUGAACUCUUGACCAAUAGAAAUCCUAGACUAGUGUUGCUAGGCAACUGACUGUAUUCAGGACACCCAGGGUGGGAGGUGGAUGGAGCUCUUGCCUAACACACACCAAGCCCCAAGUUCCAUCCCCAGUCCCACACAAACCAGAUAUGAUGCACACACCCUAUGUCCCCCACACACGAGAGAGCUGGAGGCAGGAGGAUCAGAAGUUCAGGGCCAUCCUCUUGCGGUCGCACUAGUGUGGAAUUCUCGGGUGUCAAGG

The test deals with TDP-43 (Homo sapiens, UniProt Q13148 1-414). Kind of test: RNA Bind-n-Seq with designed 260-mer pool; 25 mM Tris-HCl, 150 mM KCl, 3 mM MgCl2, BSA (printed 500 mg/mL), 20 units/mL SUPERase IN; pH not stated; 500 nM RNA pool, 1 h, 4 C; TDP-43 5, 50, 500 nM; high values mean tight binding. The conditions noted are these: protein: recombinant; tags: SBP (GST cleaved off with PreScission; pGEX-GST-SBP). In short, it runs like this: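 Streptavidin beads captured recombinant SBP-tagged TDP-43 at 5, 50 or 500 nM, and the beads were incubated for 1 h at 4 °C with 500 nM of an in vitro-transcribed pool of 260-nt 3′ UTR oligos in 25 mM Tris-HCl, 150 mM KCl, 3 mM MgCl2, BSA and SUPERase IN. After washing, bound RNA was eluted with biotin, reverse transcribed, PCR-amplified and sequenced. Binding is reported as R, the mapped-read-normalized abundance of each oligo in the bound sample divided by its abundance in the input. Two independent protein batches served as duplicates.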
Chain of TDP-43 (Q13148 whole entry): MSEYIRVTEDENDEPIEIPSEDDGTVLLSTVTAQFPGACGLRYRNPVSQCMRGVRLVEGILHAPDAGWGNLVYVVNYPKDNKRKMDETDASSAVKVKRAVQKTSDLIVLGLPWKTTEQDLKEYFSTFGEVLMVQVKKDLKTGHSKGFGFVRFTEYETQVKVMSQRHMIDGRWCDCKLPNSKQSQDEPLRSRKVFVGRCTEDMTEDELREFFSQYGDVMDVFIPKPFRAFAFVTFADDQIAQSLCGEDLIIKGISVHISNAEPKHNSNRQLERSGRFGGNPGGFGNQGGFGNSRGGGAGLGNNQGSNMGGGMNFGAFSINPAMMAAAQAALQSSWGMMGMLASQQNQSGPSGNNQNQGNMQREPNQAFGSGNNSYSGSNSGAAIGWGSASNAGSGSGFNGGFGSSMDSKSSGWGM
Consider B1, for which the binding signal was 0.856 R (bound/input frequency ratio).
Take B2: the binding signal is 0.663 R (bound/input frequency ratio).
For B3, the binding signal was 0.449 R (bound/input frequency ratio).
As for B4, the figure is 2.43 R (bound/input frequency ratio); as for B5, 3.46 R (bound/input frequency ratio).
Consider B6, for which the binding signal was 7.33 R (bound/input frequency ratio).
As for B7, the figure is 6.59 R (bound/input frequency ratio).
